Results filed as inconclusive are left out. The source made the active and inactive calls. Calls come from the whole dose curve; as a rule, active = well fitted curve in the direction sought with a large enough effect; inconclusive = small, poorly fitted or top-dose-only effect, or another doubt; inactive = no such curve, though single readings can be large; an effect the other way counts as inactive or inconclusive.
Biological target: Cytochrome P450 3A4 (Homo sapiens) (UniProt P08684)
Assay: qHTS Assay for Activators of Cytochrome P450 3A4 (AID 885); note: nearly all actives have a fitted effect of over 65% in size
Settings: recombinant CYP3A4, Luciferin-PPXE luminescence, 60 min; series mostly up to 57.1 µM
In short: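 Human CYP3A4 dealkylates Luciferin-PPXE to luciferin, which luciferase detection converts to light. Substrate was at its KM (25uM), buffer 200mM KPO4, reaction 60 min at RT.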

Sequence of Cytochrome P450 3A4 (Homo sapiens) (P08684 whole entry, looked up): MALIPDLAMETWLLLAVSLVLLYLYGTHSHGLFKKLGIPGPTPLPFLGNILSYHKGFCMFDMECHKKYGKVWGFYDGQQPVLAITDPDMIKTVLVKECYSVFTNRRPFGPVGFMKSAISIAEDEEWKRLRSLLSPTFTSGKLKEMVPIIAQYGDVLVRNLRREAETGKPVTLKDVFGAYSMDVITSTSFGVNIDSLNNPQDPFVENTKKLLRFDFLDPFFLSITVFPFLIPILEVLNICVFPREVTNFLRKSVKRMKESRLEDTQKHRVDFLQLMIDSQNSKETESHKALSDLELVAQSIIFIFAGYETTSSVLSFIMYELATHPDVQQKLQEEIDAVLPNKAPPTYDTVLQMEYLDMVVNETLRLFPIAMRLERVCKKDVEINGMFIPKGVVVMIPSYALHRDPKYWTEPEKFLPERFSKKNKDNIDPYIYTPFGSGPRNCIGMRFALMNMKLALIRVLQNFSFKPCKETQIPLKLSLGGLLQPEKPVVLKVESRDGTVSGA

Activity change, positive = activation, inactive:
CCCCCCCC#Cc1ccccc1C(NC(=O)OC)C(C(=O)OC)C(=O)OC (stereo not drawn) -56.4% [at 11.4 µM], CCCNC(=O)OC[C@@H]1O[C@H](CCON=C(C)C)C=C[C@@H]1Oc1ccc(OC)cc1 -58.2% [at 11.4 µM], CC/C=C\CC[C@H](OC(=O)c1ccc(Br)cc1)C1=CCCCC1=O -40.7% [at 11.4 µM], COC(=O)[C@@H]1CC[C@H](C)[C@@H](c2ccc(C)cc2)N1C(=O)c1ccc(/C=N\OC[C@@H]2O[C@H](c3ccccc3)C=C[C@@H]2Oc2ccc(OC)cc2)cc1 -30% [at 11.4 µM], COc1ccc(-c2ccc3c(n2)CCCN3C[C@H](O)CN2CCCc3nc(-c4ccc(Br)cc4)ccc32)cc1 -31.9% [at 11.4 µM], O=C1[C@@H]2[C@H]3[C@H](O)[C@H](O)C/C(=N/OC[C@@H](O)COCc4ccco4)[C@@H]3CC[C@H]2C(=O)N1c1ccc(F)cc1F -48.8% [at 11.4 µM], CC(=O)OC[C@@H]1O[C@H](C/C=N\OCC[C@H]2C=C[C@H](OC(C)=O)[C@@H](COC(C)=O)O2)C=C[C@@H]1OC(C)=O -31% [at 11.4 µM]

Potency, inactive:
C=CC(C1=CC(=O)C(OC)=C(OC)C1=O)c1ccccc1 (stereo not drawn), CC1(C)CC[C@]2(C(=O)O)C(O)C[C@@]3(C)C(=CCC4[C@@]5(C)CCC(O)C(C)(C)C5CC[C@@]43C)C2C1 (stereo partly drawn), CCC(=O)OCC(=O)C1(OC(=O)CC)C(C)CC2C3CCC4=CC(=O)C=CC4(C)C3(Cl)C(O)CC21C (stereo not drawn), COC(=O)c1c(C)cc(O)cc1O, C#CCCCCCCCCCCCC(O)CC(O)COC(C)=O (stereo not drawn), CCCN1CC(CSC)C[C@H]2c3cccc4[nH]cc(c34)C[C@H]21 (stereo partly drawn), CCC1CN2CCc3cc(OC)c(OC)cc3C2CC1CC1NCCc2cc(OC)c(OC)cc21 (stereo not drawn)

Biological target: Cytochrome P450 2D6 (Homo sapiens) (UniProt P10635)
Assay: qHTS Assay for Inhibitors and Substrates of Cytochrome P450 2D6 (AID 891);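 note: luciferin methyl ether substrate demethylated by CYP2D6 with NADPH regeneration; % is set by controls: 0 for no effect and ±100 for the full control effect; nearly all actives have a fitted effect of over 60% in size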
Settings: recombinant CYP2D6, luciferin-ME EGE luminescence; series mostly up to 11.4 µM
In short: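 Luminescent read-out of luciferin formed by 5 nM human CYP2D6 demethylating 30 uM Luciferin-ME EGE (Km level) over 60 min at room temperature after NADPH regeneration addition. Data normalized to full inhibition by 1.43 uM quinidine.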

Sequence of Cytochrome P450 2D6 (Homo sapiens) (P10635 whole entry, looked up): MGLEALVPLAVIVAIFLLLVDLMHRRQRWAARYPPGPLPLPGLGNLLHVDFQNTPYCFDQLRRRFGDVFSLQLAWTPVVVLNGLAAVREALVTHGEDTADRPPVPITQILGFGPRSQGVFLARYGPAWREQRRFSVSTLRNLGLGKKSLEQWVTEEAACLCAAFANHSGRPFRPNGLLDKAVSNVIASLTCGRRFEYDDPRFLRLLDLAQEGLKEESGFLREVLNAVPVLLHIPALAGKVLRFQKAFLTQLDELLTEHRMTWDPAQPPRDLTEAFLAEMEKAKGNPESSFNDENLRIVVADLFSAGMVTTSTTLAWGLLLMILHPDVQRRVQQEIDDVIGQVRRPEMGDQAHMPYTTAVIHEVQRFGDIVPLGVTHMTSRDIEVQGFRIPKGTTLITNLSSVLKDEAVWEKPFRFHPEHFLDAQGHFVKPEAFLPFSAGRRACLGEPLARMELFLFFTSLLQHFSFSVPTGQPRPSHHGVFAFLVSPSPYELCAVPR

Potency, inactive:
C/C=C/OC(=O)NC(c1ccccc1)[C@]1(C(C)=O)CCCC1=O (stereo partly drawn), CCC12C=C(/C=C/c3ccccc3)C(CC)(C1)C(c1ccccc1)CC2=O (stereo not drawn), C[C@@H]1/C=C\CC(=O)OC[C@H](C)C(=O)N[C@@H](Cc2ccccc2)C(=O)OC1, CCCCCCCC#Cc1ccccc1C(NC(=O)OC)C(C(=O)OC)C(=O)OC (stereo not drawn)

From PubChem BioAssay (NCATS)
